Laboratory results reported in PubChem BioAssay (Tox21).
Values joined by “and” are separate entries in the source; they are usually repeats but may differ in a detail not shown here. Equal values may be shown once. Results filed as inconclusive are left out. Where a call stands in place of a potency, no number is given. Active and inactive are the calls of the source. Unless noted, calls follow the shape of the dose curve; as a rule, active = well fitted curve in the direction sought with a large enough effect in the repeat runs; inconclusive = weak or mixed curves; inactive = no such curve, though single readings can be large; an effect the other way counts as inactive or inconclusive.

Legend:
[1] = target: Aryl hydrocarbon receptor (Homo sapiens) (UniProt P35869); test: qHTS assay to identify small molecule that activate the aryl hydrocarbon receptor (AhR) signaling pathway (AID 743085);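 also: HG2L7.5c1 human HepG2 liver cells with stably integrated DRE-driven firefly reporter; series mostly up to about 70 µM; nearly all actives have a fitted effect of over 15% in size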
Sequence of Aryl hydrocarbon receptor (Homo sapiens) (P35869 whole entry, looked up): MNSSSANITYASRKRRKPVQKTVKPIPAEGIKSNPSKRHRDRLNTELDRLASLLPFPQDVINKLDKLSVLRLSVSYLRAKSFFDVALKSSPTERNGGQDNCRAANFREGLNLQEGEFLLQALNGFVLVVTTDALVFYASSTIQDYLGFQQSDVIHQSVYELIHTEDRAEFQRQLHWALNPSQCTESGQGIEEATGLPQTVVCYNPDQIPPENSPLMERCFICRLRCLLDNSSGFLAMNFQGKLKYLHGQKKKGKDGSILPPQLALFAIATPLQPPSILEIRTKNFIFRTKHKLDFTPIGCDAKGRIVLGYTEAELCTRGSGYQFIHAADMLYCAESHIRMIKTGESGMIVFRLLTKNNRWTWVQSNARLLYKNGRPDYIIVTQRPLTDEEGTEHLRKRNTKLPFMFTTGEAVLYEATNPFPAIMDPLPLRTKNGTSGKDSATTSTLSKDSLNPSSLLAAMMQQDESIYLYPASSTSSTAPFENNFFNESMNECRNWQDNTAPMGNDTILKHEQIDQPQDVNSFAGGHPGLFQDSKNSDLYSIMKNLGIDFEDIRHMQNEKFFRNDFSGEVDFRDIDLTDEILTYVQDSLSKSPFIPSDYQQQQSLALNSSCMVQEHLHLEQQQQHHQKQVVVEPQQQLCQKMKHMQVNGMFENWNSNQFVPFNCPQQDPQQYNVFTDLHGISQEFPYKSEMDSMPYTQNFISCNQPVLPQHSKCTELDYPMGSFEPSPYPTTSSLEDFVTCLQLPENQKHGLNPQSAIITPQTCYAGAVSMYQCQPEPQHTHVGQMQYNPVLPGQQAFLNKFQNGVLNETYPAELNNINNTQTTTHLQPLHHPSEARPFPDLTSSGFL
Summary of the method: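 HepG2 cells stably carrying a 20-DRE firefly luciferase reporter (HG2L7.5c1) treated with compound for 24 hr at 37C. Luciferase read by ONE-Glo luminescence, with CellTiter-Fluor viability read first.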

[2] = qHTS assay to identify small molecule that activate the aryl hydrocarbon receptor (AhR) signaling pathway - cell viability counter screen (AID 743086); also: nearly all actives have a fitted effect of over 45% in size; also: potency is read from the fitted curve at half-maximal effect
Summary of the method: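 Cytotoxicity counter screen: CellTiter-Fluor signal (30 min, 37 C) in 4000 HepG2 cells/well carrying the DRE-luciferase reporter, following 24 h compound exposure at 37 C.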

[3] = qHTS assay to identify small molecule antagonists of the peroxisome proliferator-activated receptor gamma (PPARg) signaling pathway - cell viability counter screen (AID 743194); also: nearly all actives have a fitted effect of over 55% in size; also: potency is read from the fitted curve at half-maximal effect
Summary of the method: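 Viability was measured as CellTiter-Glo luminescence in GeneBLAzer PPARg UAS-bla HEK293H cells. These cells had been exposed 17 h at 37 C to compounds together with rosiglitazone at 50 nM final, with the beta-lactamase readout taken in the same wells.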

[4] = qHTS assay to identify small molecule agonists of the peroxisome proliferator-activated receptor delta (PPARd) signaling pathway - cell viability counter screen (AID 743211); also: nearly all actives have a fitted effect of over 55% in size; also: potency is read from the fitted curve at half-maximal effect
Summary of the method: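 PPARd-bla HEK293H cells (3000/well) were pre-incubated 5 h at 37 C, then exposed to compound for 17 h at 37 C. After 2 h with LiveBLAzer substrate, CellTiter-Glo was added to the same wells; luminescence read after 30 min at room temperature.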

[5] = qHTS assay for small molecule agonists of the antioxidant response element (ARE) signaling pathway - cell viability counter screen (AID 743203; calls by dose curve; also: nearly all actives have a fitted effect of over 55% in size; also: potency is read from the fitted curve at half-maximal effect)
Summary of the method: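 Measured in the same wells as the beta-lactamase ARE reporter, this read-out is CellTiter-Glo luminescence from HepG2 ARE-bla cells given compounds for 16 hrs.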

[6] = qHTS assay for small molecule activators of the heat shock response signaling pathway - cell viability counter screen (AID 743209); also: nearly all actives have a fitted effect of over 50% in size; also: potency is read from the fitted curve at half-maximal effect
Summary of the method: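 Same-well multiplex: after 2.5 h room-temperature incubation with LiveBLAzer B/G substrate and fluorescence reading, CellTiter-Glo reagent was added to HSE-bla HeLa cells that had received compound for 5 h at 37 C; luminescence read after 30 min.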

[7] = qHTS assay for small molecule agonists of the antioxidant response element (ARE) signaling pathway (AID 743202; active = well fitted activation curve with a large enough effect in the signal ratio in the repeat runs, not every such curve was filed as active; the % refers to the signal ratio)
Summary of the method: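 After 16 hours of compound treatment at 37 C, HepG2 cells with a stably integrated ARE-driven beta-lactamase reporter were loaded 2 hours at room temperature with LiveBLAzer B/G FRET substrate and fluorescence intensity measured.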

[8] = target: Peroxisome proliferator-activated receptor gamma (Homo sapiens) (UniProt P37231); test: qHTS assay to identify small molecule agonists of the peroxisome proliferator-activated receptor gamma (PPARg) signaling pathway (AID 743094; active = well fitted activation curve with a large enough effect in the signal ratio in the repeat runs, not every such curve was filed as active; the % refers to the signal ratio)
Sequence of Peroxisome proliferator-activated receptor gamma (Homo sapiens) (P37231 whole entry, looked up): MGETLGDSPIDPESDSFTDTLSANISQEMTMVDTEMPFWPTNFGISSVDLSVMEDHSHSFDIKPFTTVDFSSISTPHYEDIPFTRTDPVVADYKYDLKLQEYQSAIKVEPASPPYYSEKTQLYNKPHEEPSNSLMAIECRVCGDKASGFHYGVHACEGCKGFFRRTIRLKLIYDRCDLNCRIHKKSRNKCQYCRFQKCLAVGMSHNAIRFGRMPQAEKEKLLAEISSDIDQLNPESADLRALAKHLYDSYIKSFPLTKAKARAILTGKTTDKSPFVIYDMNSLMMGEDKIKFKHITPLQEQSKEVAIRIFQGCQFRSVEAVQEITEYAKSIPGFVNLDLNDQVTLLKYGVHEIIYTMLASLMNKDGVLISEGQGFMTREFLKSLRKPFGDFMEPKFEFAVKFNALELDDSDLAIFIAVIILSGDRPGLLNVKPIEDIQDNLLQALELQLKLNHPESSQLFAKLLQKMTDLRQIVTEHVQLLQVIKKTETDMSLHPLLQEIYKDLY
Summary of the method: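 Cell-based bla reporter, HEK293H background, PPARg-driven UAS. Pre-incubation 5 h, 37C, 5% CO2. Compound 17 h, 37C. Substrate 1 h RT; fluorescence.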

[9] = qHTS assay for small molecule activators of the heat shock response signaling pathway (AID 743210; active = well fitted activation curve with a large enough effect in the signal ratio in the repeat runs, with a control signal flat, not every such curve was filed as active; the % refers to the signal ratio; also: series mostly up to about 63 µM)
Summary of the method: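 Compound exposure lasted 5 h at 37 C in HeLa cells carrying a heat-shock-element-driven beta-lactamase reporter. Read-out: fluorescence intensity after 2.5 h room-temperature loading with LiveBLAzer B/G FRET substrate.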

SMILES: O=C(O)CCn1c2c(c3ccccc31)C[C@H](NS(=O)(=O)c1ccc(F)cc1)CC2
- Potency [1]: inactive
- Potency [2]: inactive
- Potency [3]: inactive
- Potency [4]: inactive

SMILES: CCCCCCCCCCCCCOP(=O)(O)O
- Potency [1]: inactive
- Potency [2]: inactive
- Potency [3]: 43.6 µM (active)
- Potency [5]: 43.3 µM (active)
- Potency [6]: 34.7 µM (active)

SMILES: CCOC(=O)N1CCC(=C2c3ccc(Cl)cc3CCc3cccnc32)CC1
- Potency [3]: 49 µM (active) and 26.6 µM (active)
- Potency [5]: 30.6 µM (active)
- Potency [6]: inactive
- Potency [4]: 27.5 µM (active) and 29.8 µM (active)

SMILES: CCCCCCC(C)OC(=O)COc1nc(F)c(Cl)c(N)c1Cl (stereo not given)
- Potency [2]: inactive
- Potency [7]: inactive
- Potency [5]: inactive

SMILES: CCCCCCC(C)Nc1ccc(Nc2ccccc2)cc1 (stereo not given)
- Potency [2]: inactive
- Potency [8]: inactive
- Potency [5]: inactive
- Potency [6]: 49 µM (active)

SMILES: CN1[C@@H]2CC[C@H]1CC(OC(=O)C(CO)c1ccccc1)C2 (stereo not given in full)
- Potency [2]: inactive
- Potency [3]: inactive
- Potency [4]: inactive

SMILES: C[C@@]12C(=O)OC(=O)[C@]1(C)C1CCC2O1
- Potency [2]: 0.569 µM (active)
- Potency [3]: inactive
- Potency [5]: 4.22 µM (active)
- Potency [6]: inactive
- Potency [9]: inactive

SMILES: C=CC(=C)CCC=C(C)C
- Potency [2]: inactive
- Potency [8]: inactive
- Potency [3]: inactive
- Potency [5]: inactive
- Potency [6]: inactive

SMILES: NCCCC(O)(P(=O)(O)O)P(=O)(O)O
- Potency [2]: inactive
- Potency [3]: inactive
- Potency [7]: inactive

SMILES: Cc1c(C)n(Cc2ccccc2)c2ccc(C(=O)OCCN(C)C)cc12
- Potency [8]: inactive
- Potency [3]: inactive
- Potency [5]: inactive
- Potency [6]: inactive
